# Values joined by “and” are separate entries in the source; they are usually repeats but may differ in a detail not shown here. Identical values can stand only once. The whole screen tested about 5,500 compounds, of which about 2,000 (36%) were called active. Another 18% or so got no clear call; they are omitted. Cut-off read from the data, not from the text of the source: active = normalized growth mostly below about 0.91 (no sharp cut-off); inconclusive = no clear call, values can overlap the other calls; inactive = mostly above about 0.92. The list shows a part of the results.
# Test: chemical genetic growth profiling, strain panel (AID 1159580);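 note: tested at 20 µM; growth read once vehicle control cultures reached saturation at 30 °C; 1 = growth at the plate median or of vehicle wells; lower values mean less growth of the strain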
# Details: growth OD
# [1] = S. cerevisiae deletion strains, locus YAL013W, strain DEP1, stronger effect = lower value
# [2] = S. cerevisiae deletion strains, locus YBR229C, strain ROT2, stronger effect = lower value
# [3] = S. cerevisiae deletion strains, locus YDL101C, strain DUN1, stronger effect = lower value
# [4] = S. cerevisiae deletion strains, locus YDR150W, strain NUM1, stronger effect = lower value
# [5] = S. cerevisiae deletion strains, locus YEL061C, strain CIN8, stronger effect = lower value
# [6] = S. cerevisiae deletion strains, locus YGR052W, strain FMP48, stronger effect = lower value
# [7] = S. cerevisiae deletion strains, locus YGR078C, strain PAC10, stronger effect = lower value
# [8] = S. cerevisiae deletion strains, locus YGR229C, strain SMI1, stronger effect = lower value
# [9] = S. cerevisiae deletion strains, locus YHR030C, strain SLT2, stronger effect = lower value
# [10] = S. cerevisiae deletion strains, locus YHR079C, strain IRE1, stronger effect = lower value
# [11] = S. cerevisiae deletion strains, locus YHR082C, strain KSP1, stronger effect = lower value
# [12] = S. cerevisiae deletion strains, locus YHR087W, strain rtc3, stronger effect = lower value
# [13] = S. cerevisiae deletion strains, locus YJL095W, strain BCK1, stronger effect = lower value
# [14] = S. cerevisiae deletion strains, locus YJL187C, strain SWE1, stronger effect = lower value
# [15] = S. cerevisiae deletion strains, locus YJR043C, strain POL32, stronger effect = lower value
# [16] = S. cerevisiae deletion strains, locus YJR066W, strain TOR1, stronger effect = lower value
# [17] = S. cerevisiae deletion strains, locus YJR075W, strain HOC1, stronger effect = lower value
# [18] = S. cerevisiae deletion strains, locus YKL203C, strain TOR2, stronger effect = lower value
# [19] = S. cerevisiae deletion strains, locus YLR039C, strain RIC1, stronger effect = lower value
# [20] = S. cerevisiae deletion strains, locus YLR058C, strain SHM2 (second series), stronger effect = lower value
# [21] = S. cerevisiae deletion strains, locus YLR085C, strain ARP6, stronger effect = lower value
# [22] = S. cerevisiae deletion strains, locus YLR113W, strain HOG1, stronger effect = lower value
# [23] = S. cerevisiae deletion strains, locus YLR262C, strain YPT6, stronger effect = lower value
# [24] = S. cerevisiae deletion strains, locus YML094W, strain GIM5, stronger effect = lower value
# [25] = S. cerevisiae deletion strains, locus YMR219W, strain ESC1, stronger effect = lower value
# [26] = S. cerevisiae deletion strains, locus YMR263W, strain SAP30, stronger effect = lower value
# [27] = S. cerevisiae deletion strains, locus YNL128W, strain TEP1, stronger effect = lower value
# [28] = S. cerevisiae deletion strains, locus YNL153C, strain GIM3, stronger effect = lower value
# [29] = S. cerevisiae deletion strains, locus YNL183C, strain NPR1, stronger effect = lower value
# [30] = S. cerevisiae deletion strains, locus YNL207W, strain RIO2, stronger effect = lower value
# [31] = S. cerevisiae deletion strains, locus YNL298W, strain CLA4 (second series), stronger effect = lower value
# [32] = S. cerevisiae deletion strains, locus YNL322C, strain KRE1, stronger effect = lower value
# [33] = S. cerevisiae deletion strains, locus YNR030W, strain Alg12, stronger effect = lower value
# [34] = S. cerevisiae deletion strains, locus YOR119C, strain RIO1, stronger effect = lower value
# [35] = S. cerevisiae deletion strains, locus YOR231W, strain MKK1, stronger effect = lower value
# [36] = S. cerevisiae deletion strains, locus YPL055C, strain LGE1, stronger effect = lower value
# [37] = S. cerevisiae deletion strains, locus YPL241C, strain CIN2, stronger effect = lower value
# [38] = S. cerevisiae deletion strains, locus YPL256C, strain CLN2, stronger effect = lower value
# [39] = S. cerevisiae deletion strains, locus YPR135W, strain CTF4, stronger effect = lower value
structure (smiles),measurement,setting,value
S=C(NCc1ccco1)Nc1ccc(Oc2ccc(Cl)cc2)cc1,normalized growth,[1],0.937 (inactive)
same,normalized growth,[2],0.868 (active)
same,normalized growth,[3],0.933 (inactive)
same,normalized growth,[4],0.863 (inactive)
same,normalized growth,[5],0.723 (active)
same,normalized growth,[6],1.04 (inactive)
same,normalized growth,[7],0.915 (active)
same,normalized growth,[8],0.987 (inactive)
same,normalized growth,[9],0.247 (active) and 1.07 (inactive)
same,normalized growth,[10],1.07 (inactive)
same,normalized growth,[11],1.14 (inactive)
same,normalized growth,[12],0.919 (inactive)
same,normalized growth,[13],0.948 (inactive)
same,normalized growth,[14],0.923 (active)
same,normalized growth,[15],0.926 (inactive)
same,normalized growth,[16],1.13 (inactive)
same,normalized growth,[17],0.95 (inactive)
same,normalized growth,"S. cerevisiae deletion strains, locus YKL171W, strain NNK1, stronger effect = lower value",1.06 (inactive)
same,normalized growth,[18],1.04 (inactive)
same,normalized growth,[19],0.41 (active)
same,normalized growth,[20],0.979 (inactive)
same,normalized growth,[21],0.355 (active)
same,normalized growth,[22],1.11 (inactive)
same,normalized growth,[23],0.463 (active)
same,normalized growth,[24],0.703 (active)
same,normalized growth,[25],0.97 (inactive)
same,normalized growth,[26],0.85 (active)
same,normalized growth,"S. cerevisiae deletion strains, locus YMR307W, strain GAS1, stronger effect = lower value",0.364 (active)
same,normalized growth,[27],0.887 (active)
same,normalized growth,[28],0.936 (inactive)
same,normalized growth,[29],1.04 (inactive)
same,normalized growth,[30],1.02 (inactive)
same,normalized growth,[31],0.652 (active)
same,normalized growth,[32],0.998 (inactive)
same,normalized growth,[33],0.544 (active)
same,normalized growth,[34],1 (inactive)
same,normalized growth,[35],0.944 (inactive)
same,normalized growth,[36],0.641 (active)
same,normalized growth,[37],0.361 (active)
same,normalized growth,[38],1.27 [resistant] (active)
same,normalized growth,[39],0.505 (active)
same,normalized growth,"S. cerevisiae strains, strain wild type, stronger effect = lower value",0.883 (active)
CC(NC(=S)Nc1ccc(Oc2ccc(Cl)cc2)cc1)c1ccccc1 (centres undefined),normalized growth,[1],0.973 (inactive)
same,normalized growth,"S. cerevisiae deletion strains, locus YAR019C, strain CDC15, stronger effect = lower value",0.952 (inactive)
same,normalized growth,"S. cerevisiae deletion strains, locus YBL105C, strain PKC1, stronger effect = lower value",0.965 (inactive)
same,normalized growth,"S. cerevisiae deletion strains, locus YBR135W, strain CKS1, stronger effect = lower value",0.956 (inactive)
same,normalized growth,"S. cerevisiae deletion strains, locus YBR136W, strain MEC1, stronger effect = lower value",0.968 (inactive)
same,normalized growth,"S. cerevisiae deletion strains, locus YBR160W, strain CDC28, stronger effect = lower value",0.976 (inactive)
same,normalized growth,[2],0.983 (inactive)
same,normalized growth,"S. cerevisiae deletion strains, locus YCL061C, strain MRC1, stronger effect = lower value",0.983 (inactive)
same,normalized growth,"S. cerevisiae deletion strains, locus YDL017W, strain CDC7, stronger effect = lower value",0.979 (inactive)
same,normalized growth,"S. cerevisiae deletion strains, locus YDL028C, strain MPS1, stronger effect = lower value",0.971 (inactive)
same,normalized growth,[3],0.978 (inactive) and 0.974 (inactive)
same,normalized growth,"S. cerevisiae deletion strains, locus YDL108W, strain KIN28, stronger effect = lower value",0.965 (inactive)
same,normalized growth,"S. cerevisiae deletion strains, locus YDL132W, strain cdc53, stronger effect = lower value",0.964 (inactive)
same,normalized growth,"S. cerevisiae deletion strains, locus YDL214C, strain PRR2, stronger effect = lower value",0.94 (inactive)
same,normalized growth,"S. cerevisiae deletion strains, locus YDR052C, strain DBF4, stronger effect = lower value",0.955 (inactive)
same,normalized growth,"S. cerevisiae deletion strains, locus YDR054C, strain cdc34, stronger effect = lower value",0.965 (inactive)
same,normalized growth,[4],0.97 (inactive)
same,normalized growth,"S. cerevisiae deletion strains, locus YDR226W, strain ADK1, stronger effect = lower value",0.953 (inactive)
same,normalized growth,"S. cerevisiae deletion strains, locus YDR477W, strain SNF1, stronger effect = lower value",0.937 (inactive)
same,normalized growth,[5],0.961 (inactive)
same,normalized growth,"S. cerevisiae deletion strains, locus YER123W, strain YCK3, stronger effect = lower value",0.909 (inactive)
same,normalized growth,"S. cerevisiae deletion strains, locus YER133W, strain GLC7, stronger effect = lower value",0.941 (inactive)
same,normalized growth,"S. cerevisiae deletion strains, locus YFL009W, strain cdc4, stronger effect = lower value",0.958 (inactive)
same,normalized growth,"S. cerevisiae deletion strains, locus YFL029C, strain CAK1, stronger effect = lower value",0.941 (inactive)
same,normalized growth,"S. cerevisiae deletion strains, locus YFR003C, strain YPI1, stronger effect = lower value",0.961 (inactive)
same,normalized growth,"S. cerevisiae deletion strains, locus YFR019W, strain FAB1, stronger effect = lower value",0.96 (inactive)
same,normalized growth,"S. cerevisiae deletion strains, locus YFR028C, strain CDC14, stronger effect = lower value",0.946 (inactive)
same,normalized growth,"S. cerevisiae deletion strains, locus YGR040W, strain KSS1, stronger effect = lower value",0.922 (inactive)
same,normalized growth,[6],1.08 (inactive)
same,normalized growth,[7],0.995 (inactive)
same,normalized growth,"S. cerevisiae deletion strains, locus YGR092W, strain DBF2, stronger effect = lower value",0.947 (inactive)
same,normalized growth,[8],0.975 (inactive)
same,normalized growth,[9],0.924 (inactive) and 0.84 (active)
same,normalized growth,[10],0.97 (inactive)
same,normalized growth,[11],1.02 (inactive)
same,normalized growth,[12],0.988 (inactive)
same,normalized growth,"S. cerevisiae deletion strains, locus YHR205W, strain SCH9, stronger effect = lower value",0.954 (inactive)
same,normalized growth,"S. cerevisiae deletion strains, locus YIL147C, strain SLN1, stronger effect = lower value",0.96 (inactive)
same,normalized growth,[13],0.932 (inactive)
same,normalized growth,"S. cerevisiae deletion strains, locus YJL128C, strain PBS2, stronger effect = lower value",0.918 (inactive)
same,normalized growth,"S. cerevisiae deletion strains, locus YJL157C, strain FAR1, stronger effect = lower value",0.927 (inactive)
same,normalized growth,[14],0.987 (inactive)
same,normalized growth,"S. cerevisiae deletion strains, locus YJR016C, strain ILV3, stronger effect = lower value",0.961 (inactive)
same,normalized growth,[15],0.998 (inactive)
same,normalized growth,"S. cerevisiae deletion strains, locus YJR066W, strain TOR1 (second series), stronger effect = lower value",0.933 (inactive)
same,normalized growth,[16],0.981 (inactive)
same,normalized growth,[17],1.01 (inactive)
same,normalized growth,"S. cerevisiae deletion strains, locus YKL048C, strain ELM1, stronger effect = lower value",0.965 (inactive)
same,normalized growth,"S. cerevisiae deletion strains, locus YKL067W, strain YNK1, stronger effect = lower value",0.916 (inactive)
same,normalized growth,"S. cerevisiae deletion strains, locus YKL101W, strain HSL1, stronger effect = lower value",0.949 (inactive)
same,normalized growth,"S. cerevisiae deletion strains, locus YKL193C, strain SDS22, stronger effect = lower value",0.958 (inactive)
same,normalized growth,[18],1.01 (inactive)
same,normalized growth,[19],0.78 (active)
same,normalized growth,[20],0.988 (inactive)
same,normalized growth,[21],0.875 (inactive)
same,normalized growth,[22],0.923 (inactive)
same,normalized growth,"S. cerevisiae deletion strains, locus YLR133W, strain CKI1, stronger effect = lower value",0.932 (inactive)
same,normalized growth,[23],0.871 (inactive)
same,normalized growth,"S. cerevisiae deletion strains, locus YLR403W, strain SFP1, stronger effect = lower value",0.962 (inactive)
same,normalized growth,"S. cerevisiae deletion strains, locus YML070W, strain DAK1, stronger effect = lower value",0.924 (inactive)
same,normalized growth,[24],0.905 (inactive)
same,normalized growth,"S. cerevisiae deletion strains, locus YMR001C, strain CDC5, stronger effect = lower value",0.968 (inactive)
same,normalized growth,"S. cerevisiae deletion strains, locus YMR205C, strain PFK2 (second series), stronger effect = lower value",0.951 (inactive)
same,normalized growth,[25],0.99 (inactive)
same,normalized growth,[26],0.971 (inactive)
same,normalized growth,"S. cerevisiae deletion strains, locus YMR277W, strain FCP1, stronger effect = lower value",0.96 (inactive)
same,normalized growth,"S. cerevisiae deletion strains, locus YNL006W, strain LST8, stronger effect = lower value",0.965 (inactive)
same,normalized growth,"S. cerevisiae deletion strains, locus YNL020C, strain ARK1, stronger effect = lower value",0.911 (inactive)
same,normalized growth,[27],0.964 (inactive)
same,normalized growth,[28],0.985 (inactive)
same,normalized growth,"S. cerevisiae deletion strains, locus YNL161W, strain CBK1, stronger effect = lower value",0.973 (inactive)
same,normalized growth,[29],0.955 (inactive)
same,normalized growth,[30],0.959 (inactive)
same,normalized growth,"S. cerevisiae deletion strains, locus YNL222W, strain SSU72, stronger effect = lower value",0.965 (inactive)
same,normalized growth,[31],0.918 (inactive)
same,normalized growth,"S. cerevisiae deletion strains, locus YNL307C, strain MCK1 (second series), stronger effect = lower value",0.906 (inactive)
same,normalized growth,[32],1 (inactive)
same,normalized growth,[33],0.944 (inactive)
same,normalized growth,"S. cerevisiae deletion strains, locus YOL078W, strain AVO1, stronger effect = lower value",0.954 (inactive)
same,normalized growth,"S. cerevisiae deletion strains, locus YOL136C, strain PFK27, stronger effect = lower value",0.929 (inactive)
same,normalized growth,"S. cerevisiae deletion strains, locus YOR061W, strain CKA2, stronger effect = lower value",0.941 (inactive)
same,normalized growth,[34],1.04 (inactive)
same,normalized growth,[35],1.01 (inactive)
same,normalized growth,"S. cerevisiae deletion strains, locus YOR329C, strain SCD5, stronger effect = lower value",0.976 (inactive)
same,normalized growth,"S. cerevisiae deletion strains, locus YPL031C, strain PHO85, stronger effect = lower value",0.93 (inactive)
same,normalized growth,[36],0.905 (inactive)
same,normalized growth,"S. cerevisiae deletion strains, locus YPL153C, strain RAD53, stronger effect = lower value",0.937 (inactive)
same,normalized growth,"S. cerevisiae deletion strains, locus YPL204W, strain HRR25, stronger effect = lower value",0.899 (inactive)
same,normalized growth,"S. cerevisiae deletion strains, locus YPL209C, strain IPL1, stronger effect = lower value",0.967 (inactive)
same,normalized growth,[37],0.93 (inactive)
same,normalized growth,[38],0.915 (inactive)
same,normalized growth,"S. cerevisiae deletion strains, locus YPR025C, strain CCL1, stronger effect = lower value",0.961 (inactive)
same,normalized growth,"S. cerevisiae deletion strains, locus YPR106W, strain ISR1, stronger effect = lower value",0.949 (inactive)
same,normalized growth,"S. cerevisiae deletion strains, locus YPR111W, strain DBF20, stronger effect = lower value",1.01 (inactive)
same,normalized growth,[39],0.97 (inactive)
same,normalized growth,"S. cerevisiae deletion strains, strain NNK1, stronger effect = lower value",0.964 (inactive)
same,normalized growth,"S. cerevisiae deletion strains, strain TSCII, stronger effect = lower value",0.954 (inactive)

# From PubChem BioAssay AID1159580 (chemical genetic matrix, 2015)
